# Structures can show the parent of a compound that is named as a salt. ± gives the standard deviation of the averaged measurements.
# Test system: iBMDM (immortalised mouse bone-marrow-derived macrophages), LPS-stimulated
# Assay: mitochondrial superoxide (MitoSOX fluorescence) fold increase over unstimulated control; higher = more LPS-induced mitochondrial ROS (less inhibition)
# Conditions: inhibitor concentration: 500 nM, LPS: 100 ng/ml
# Summary of the method: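 After 20 h in phenol-red-free 1% FCS/DMEM in black 96-well plates, immortalised mouse bone-marrow-derived macrophages were exposed to kinase inhibitors (500 nM) for 30 min, 1 μM MitoSox for 10 min and then LPS (100 ng/ml). A ClarioStar plate reader recorded fluorescence at 510/580 nm every 60 min for 4 h. The reported mitochondrial superoxide is the mean fold induction versus untreated macrophages over triplicate wells.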
SMILES,mitochondrial superoxide (time after LPS: 1 h),mitochondrial superoxide (time after LPS: 2 h),mitochondrial superoxide (time after LPS: 4 h)
O=C1NCCc2[nH]c(-c3ccncc3)cc21,1.31 ± 0.054,1.41 ± 0.039,1.63 ± 0.06
CO[C@H]1C[C@@H]2CC[C@@H](C)[C@@](O)(O2)C(=O)C(=O)N2CCCC[C@H]2C(=O)O[C@H]([C@H](C)C[C@@H]2CC[C@@H](OC(=O)C(C)(CO)CO)[C@H](OC)C2)CC(=O)[C@H](C)/C=C(\C)[C@@H](O)[C@@H](OC)C(=O)[C@H](C)C[C@H](C)/C=C/C=C/C=C/1C,1.55 ± 0.051,1.65 ± 0.098,1.75 ± 0.089
CCc1nc(-c2cccc(C)c2)c(-c2ccnc(NC(=O)c3ccccc3)c2)s1,1.17 ± 0.028,1.17 ± 0.022,1.18 ± 0.04
CCOc1cc2ncc(C#N)c(Nc3ccc(OCc4ccccn4)c(Cl)c3)c2cc1NC(=O)/C=C/CN(C)C [Neratinib (HKI-272)],1.06 ± 0.1,1.19 ± 0.14,1.27 ± 0.092
O=C(NC(NC(=S)Nc1ccc(F)c([N+](=O)[O-])c1)C(Cl)(Cl)Cl)C(c1ccccc1)c1ccccc1 (stereo unspecified),1.13 ± 0.029,1.25 ± 0.031,1.37 ± 0.015
FC(F)(F)c1ccc(/C=C/c2nc(COc3ccc(CCCCn4ccnn4)cc3)co2)cc1 [Mubritinib (TAK 165)],1.06 ± 0.033,1.17 ± 0.075,1.296 ± 0.0099
CC(C)(C)c1cc(/C=C(\C#N)C(N)=S)cc(C(C)(C)C)c1O [Tyrphostin AG 879],1.37 ± 0.06,1.42 ± 0.037,1.61 ± 0.037
Nc1ncnc2c1c(-c1cccc(OCc3ccccc3)c1)cn2C1CC(CN2CCCC2)C1 (stereo unspecified),1.44 ± 0.15,1.55 ± 0.18,1.62 ± 0.21
CCN(CC)CCCCNc1ncc2cc(-c3cc(OC)cc(OC)c3)c(NC(=O)NC(C)(C)C)nc2n1,1.16 ± 0.036,1.11 ± 0.048,1.12 ± 0.045
COc1ccc(-c2ccc3c(N4CCOCC4)nc(N4C[C@@H](C)O[C@@H](C)C4)nc3n2)cc1CO,1.29 ± 0.041,1.24 ± 0.037,1.32 ± 0.068
Cc1ccc([N+](=O)[O-])cc1S(=O)(=O)N(C)/N=C/c1cnc2ccc(Br)cn12,1.17 ± 0.09,1.17 ± 0.015,1.21 ± 0.027
O=c1c(O)c(-c2ccc(O)c(O)c2)oc2cc(O)cc(O)c12 [Quercetin],1.31 ± 0.046,1.35 ± 0.071,1.43 ± 0.063
CN1CCN(c2ccc3nc(-c4c(N)c5c(F)cccc5[nH]c4=O)[nH]c3c2)CC1 [Dovitinib (TKI-258) Dilactic Acid],1.28 ± 0.073,1.32 ± 0.03,1.51 ± 0.041
CC1(COc2ccc3c(c2)ncn3-c2ccc3cccc(N4CCC(N)CC4)c3n2)COC1,1.04 ± 0.1,1.42 ± 0.11,1.66 ± 0.13
C=CC(=O)Nc1cccc(Nc2nc(Nc3ccc(Oc4ccnc(C(=O)NC)c4)cc3)ncc2F)c1,1.4 ± 0.018,1.49 ± 0.031,1.6 ± 0.023
O=C(Nc1cccc(Cl)c1)Nc1ncc(CCNc2ncnc3ccsc23)s1 [SNS-314 Mesylate],1.32 ± 0.029,1.36 ± 0.048,1.42 ± 0.08

SMILES,mitochondrial superoxide (time after LPS: 1 h),mitochondrial superoxide (time after LPS: 2 h),mitochondrial superoxide (time after LPS: 4 h)
O=C1NC(=O)/C(=C/c2ccc(-c3ccc(F)cc3O)o2)S1,1.4 ± 0.16,1.54 ± 0.25,1.78 ± 0.2
Oc1ccc(Nc2nc(-c3ccc(Cl)cc3)cs2)cc1,1.47 ± 0.039,1.56 ± 0.01,1.71 ± 0.11
C[C@@H](Oc1cc(-n2cnc3ccc(CN4CCN(C)CC4)cc32)sc1C(N)=O)c1ccccc1C(F)(F)F,1.12 ± 0.059,1.22 ± 0.025,1.35 ± 0.048
Cc1cnc(Nc2ccc(OCCN3CCCC3)cc2)nc1Nc1cccc(S(=O)(=O)NC(C)(C)C)c1,1.18 ± 0.14,1.33 ± 0.21,1.42 ± 0.22
Nc1nc(N)c2nc(-c3cccc(O)c3)c(-c3cccc(O)c3)nc2n1,1.18 ± 0.049,1.23 ± 0.1,1.4 ± 0.12
CN1CCN(c2nc(C3=C(c4c[nH]c5ccccc45)C(=O)NC3=O)c3ccccc3n2)CC1 [Sotrastaurin],1.41 ± 0.015,1.55 ± 0.039,1.749 ± 0.012
O=c1cc(-c2cccc3c2Sc2ccccc2S3)oc(N2CCOCC2)c1,1.39 ± 0.034,1.48 ± 0.063,1.51 ± 0.084
C[C@H](NC(=O)/C(C#N)=C/c1cccc(Br)n1)c1ccccc1,1.21 ± 0.039,1.368 ± 0.011,1.5 ± 0.04
COc1ccc(-c2cc3c(C)nc(N)nc3n([C@H]3CC[C@H](OCCO)CC3)c2=O)cn1,1.37 ± 0.058,1.53 ± 0.056,1.74 ± 0.049
O=c1c(-c2ccc(O)cc2)coc2cc(O)cc(O)c12 [Genistein],1.22 ± 0.079,1.29 ± 0.058,1.36 ± 0.15
CNC(=O)c1ccc(C)c(-n2c(C)cc(OCc3ccc(F)cc3F)c(Br)c2=O)c1,1.33 ± 0.056,1.48 ± 0.059,1.6 ± 0.016
CN1CCN(S(=O)(=O)c2ccc(-c3cnc(N)c(C(=O)Nc4cccnc4)n3)cc2)CC1,1.34 ± 0.053,1.46 ± 0.031,1.63 ± 0.03
CC(C)(C)NS(=O)(=O)c1cncc(-c2cc(F)c3nc(N)nn3c2)c1,1.09 ± 0.021,1.18 ± 0.038,1.31 ± 0.064
N#CC(=C(/N)Sc1ccccc1N)/C(C#N)=C(\N)Sc1ccccc1N,1.36 ± 0.043,1.4 ± 0.048,1.45 ± 0.047
CNC(=O)c1c(F)cccc1Nc1nc(Nc2cc3c(cc2OC)CCN3C(=O)CN(C)C)nc2[nH]ccc12,1.28 ± 0.057,1.47 ± 0.031,1.64 ± 0.015
O=C(NC1CCNCC1)c1n[nH]cc1NC(=O)c1c(Cl)cccc1Cl,1.13 ± 0.061,1.15 ± 0.041,1.3 ± 0.018
